A3A deaminase = inhibitors of human APOBEC3A DNA deaminase. P31941. recombinant A3A, FAM/TAMRA ssDNA deamination fluorescence. inhibition, % at 20 µM. 330,000 tested, 0.41% active. AID 493011;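 active = at least 40% inhibition at 20 µM here, with at most 30% in a related deaminase screen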;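 also: plate controls were A3A with DMSO for no effect and wells lacking A3A enzyme for full effect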
Target sequence (P31941 whole entry, looked up): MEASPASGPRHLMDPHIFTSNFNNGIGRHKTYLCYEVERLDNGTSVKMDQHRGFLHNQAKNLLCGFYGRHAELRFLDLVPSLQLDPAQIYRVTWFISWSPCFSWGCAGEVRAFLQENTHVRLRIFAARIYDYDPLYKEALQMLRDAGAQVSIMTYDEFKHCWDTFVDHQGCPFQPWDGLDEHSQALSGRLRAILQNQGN
aDG glyco up = alpha-DG glycosylation activation; 360,000 tested, 0.22% active; Pro5-aDG cells, alpha-DG glycosylation AlphaScreen (IIH6); 0% Pro5, 100% B10-LARGE cell signal; AID 624168; activation, % at 10 µM;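 active = activation of at least 8% versus controls, or a plate z-score of at least 8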;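 also: Pro5 are CHO cells carrying HIG-tagged alpha-DG that lacks glycosylation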
rCAG binder = r(CAG) repeat RNA binding. AID 651821. 370,000 tested, 1.3% active. TO-PRO-1 dye displacement fluorescence. inhibition, % at 3 µM;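 active = inhibition above the plate cutoff, the mean of all test compounds on that plate plus 3 SD, cut at about 35% in these data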;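 also: 0% = DMSO alone and 100% = 100 µM mitoxantrone as full dye displacement; higher means more dye released from RNA so lower well fluorescence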
APOBEC3G inh = blocks human APOBEC3G single-stranded DNA deamination; AID 493012; Q9HC16; 330,000 tested, 0.28% active; recombinant A3G, ssDNA deamination FAM/TAMRA fluorescence; inhibition, % at 20 µM;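 active = inhibition of at least 40% at 20 µM, with no more than 30% in the related APOBEC3A deaminase screen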;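 also: plate controls were DMSO wells with A3G for no effect and wells lacking A3G enzyme for full effect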
ALR inh = human ALR oxidase inhibition via reduced H2O2; AID 485317; purified ALR, DTT oxidation, H2O2 HRP-luminol luminescence; P55789; inhibition, % (no concentration beside the values); 290,000 tested, 3.8% active;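 active = mean replicate inhibition above about 79%, with every replicate also reaching it, limit read from the data; inconclusive = only one of the two criteria met; inactive = mean below limit and not every replicate reaching it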
PHOSPHO1 inh = PHOSPHO1 (human) inhibition. Q8TCT1. recombinant PHOSPHO1, absorbance phosphatase assay. inhibition, % at 13.3 µM. 290,000 tested, 1.1% active; in the data active = inhibition above about 60%
Target sequence (Q8TCT1 whole entry, looked up): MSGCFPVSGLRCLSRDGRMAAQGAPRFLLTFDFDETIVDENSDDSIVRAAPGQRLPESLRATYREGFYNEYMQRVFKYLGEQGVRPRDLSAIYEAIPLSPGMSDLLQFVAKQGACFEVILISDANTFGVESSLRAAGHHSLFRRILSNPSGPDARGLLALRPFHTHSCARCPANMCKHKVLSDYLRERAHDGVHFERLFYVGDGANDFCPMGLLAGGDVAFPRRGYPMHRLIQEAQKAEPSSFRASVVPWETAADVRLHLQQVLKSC
rCAG bind conf = r(CAG) RNA repeat binding, confirmation; shares compounds with rCAG binder; TO-PRO-1 dye displacement fluorescence; inhibition, % at 3 µM; 4,300 tested, 70% active; AID 652065;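 active = inhibition above a per-plate cutoff, the mean inhibition of sample wells plus 3 SD, cut at about 35% in these data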;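 also: loss of TO-PRO-1 fluorescence as compound displaces dye from 1x1 AA loop RNA; 0% = DMSO only wells and 100% = 100 µM mitoxantrone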
dCAG dye counter = counter-screen for rCAG RNA binders: DNA CAG dye complex inhibitors; d(CAG) DNA oligo TO-PRO-1 dye displacement, fluorescence; 4,300 tested, 94% active; shares compounds with rCAG binder; inhibition, % at 3 µM;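 active = inhibition above its plate's cutoff, the mean test-well inhibition plus 3 SD, cut at about 4.8% in these data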;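 also: 0% = DNA dye mix with DMSO and 100% = 100 µM mitoxantrone; hits displace the dye from DNA and so lower well fluorescence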
* hit, by the source's call; i = inactive; ? = inconclusive; · = no result shown. Sampled rows, rich in hits. Any-hit rate of the full collection: about 5.4%.

SMILES | A3A deaminase | aDG glyco up | rCAG binder | APOBEC3G inh | ALR inh | PHOSPHO1 inh | rCAG bind conf | dCAG dye counter
CCCCN1C(=O)/C(=C/c2ccc(N(C)C)cc2)C(=O)N(Cc2ccco2)C1=O | 16 | 0 | 54* | 17 | 46 | -15 | 33 | 10*
Cc1ccc(N2C(=O)NC(=O)/C(=C/C=C/c3ccco3)C2=O)cc1 | 28 | 0 | 29 | 24 | 34 | 6 | · | ·
O=c1ccc2cc3ccoc3c(O)c2o1 | -2 | 0 | 1 | -6 | · | · | · | ·
O=C1NCN(c2ccccc2)C12CCN(C(c1ccnc3ccccc13)c1nnnn1Cc1ccccc1)CC2 (stereo not drawn) | · | 0 | 4 | · | · | · | · | ·
O=C(O)Cn1cc(/C=C2\C(=O)NC(=O)N(Cc3ccco3)C2=O)c2ccccc21 | 64 | 0 | 45* | 37 | 98* | -17 | 62* | 23*
O=C(NCCN1CCC2(CC1)C(=O)NCN2c1ccccc1)c1cccc2c1-c1ccccc1C2=O | · | · | 5 | · | · | · | · | ·
Cc1cc(C)cc(N2C(=O)NC(=O)/C(=C\C=C\c3ccco3)C2=O)c1 | · | 0 | 39* | · | 96* | 10 | 15 | 7.7*
O=C(O)c1ccccc1-c1ccc(C=C2C(=O)N(c3ccccc3)C(=S)N(c3ccccc3)C2=O)o1 | 17 | 0 | 57* | 23 | ? | -138 | 61* | 26*
CSc1nc(N)c(N=Nc2ccc([As](=O)(O)O)cc2)c(=O)[nH]1 | 3 | 0 | -1 | 2 | 24 | -52 | · | ·
COc1cc(/C=C2\C(=O)NC(=O)N(CCc3ccc(F)cc3)C2=O)ccc1O | -2 | 0 | 43* | -3 | 45 | -5 | 5 | 1
Cc1cccc(N2C(=O)/C(=C/c3ccc(N4CCN(C)CC4)o3)C(=O)NC2=S)c1C | 30 | 1 | 49* | 27 | 7 | 9 | 55* | 26*
Cc1cc(OCC(=O)NC(Cc2ccc(Cl)cc2)C(=O)O)c2c3c(c(=O)oc2c1)CCCC3 (stereo not drawn) | 7 | 0 | 63* | -1 | 14 | -8 | 66* | 27*
Cc1ccc(CN2CCN(CC(=O)N3CCC4(CC3)OCCO4)C2=O)cc1 | -7 | 0 | -5 | -7 | 19 | 0 | · | ·
CN(C)C1C(=O)C(C(N)=O)=C(O)C2(O)C(=O)C3=C(O)c4c(O)cccc4C(C)(O)C3CC12 (stereo not drawn) | · | 0 | · | · | -12 | 0 | · | ·
Cc1cc(N2CCNC[C@H]2C)ccc1N1CCN[C@@H](C)C1 | · | · | 3 | · | · | · | · | ·
COC1C(OC(=O)c2ccc(C)[nH]2)C(O)C(Oc2ccc3c(O)c(NC(=O)c4ccc(O)c(CC=C(C)C)c4)c(=O)oc3c2Cl)OC1(C)C (stereo not drawn) | -1 | 0 | 77* | -5 | 43 | 33 | 89* | 70*
CC(C)c1ccc(N2C(=O)NC(=O)/C(=C/C=C/c3ccco3)C2=O)cc1 | · | 0 | 54* | · | · | -5 | 29 | 9.4*
O=C1NC(=O)N(Cc2ccccc2)C(=O)/C1=C\N1CCCc2ccccc21 | -2 | 0 | 24 | -3 | · | 21 | · | ·
O=C1NC(=O)N(Cc2ccc(F)cc2)C(=O)/C1=C\C=C\c1ccco1 | 65 | 0 | 52* | 55 | 3 | 32 | 18 | 7.6*
O=C(O)c1cccc2c1NC(c1cccc([N+](=O)[O-])c1)C1CC(Sc3ccccc3[N+](=O)[O-])C(Cl)C21 (stereo not drawn) | 3 | 0 | 76* | 16 | · | 32 | 92* | 74*
O=C(COc1ccccc1Cl)N1CCCC(N2CCN(c3ccc(F)cc3)CC2)C1 (stereo not drawn) | -3 | 1 | -6 | -6 | 10 | 38 | · | ·
O=P(N1CC1)(N1CC1)N1CCc2ccccc21 | · | 1 | 5 | · | · | · | · | ·
COCCNC(=O)N1[C@H]2CC[C@@H]1C(C(=O)OC)=C(c1ccc(OC(F)(F)F)cc1)C2 | -1 | 0 | -8 | -4 | -1 | · | · | ·

Source: PubChem
